# Data published in PubChem BioAssay (NCATS).
# Inconclusive results are not listed. Entries that show only a call come without a potency. The source made the active and inactive calls. Calls follow the shape of the dose curve; as a rule, active = well fitted inhibition curve with a large enough effect; inconclusive = small, poorly fitted or top-dose-only effect; inactive = flat fitted curve, though single readings scatter.
# Test system: Zika virus NS2B-NS3 protease
# Assay: Primary screen GU AMC qHTS for Zika virus inhibitors (AID 1347154); also: nearly all actives have a fitted effect of over 70% in size
# Details: Zika NS2B-NS3 unlinked protease, AMC fluorogenic substrate; series mostly up to 54.1 µM
# Outline: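 Fluorogenic AMC-substrate cleavage by noncovalent NS2B-NS3 protease complex (25 nM, pH 8.0 Tris buffer with Tween 20) followed for 15 minutes at room temperature (~20% conversion). Percent inhibition from ex340/em450 signal change, fitted by 4-parameter Hill equation.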
row,Structure (SMILES),Potency
1,Clc1ccc(C(c2ccc(Cl)cc2)C(Cl)(Cl)Cl)cc1,inactive
2,O=C1c2ccccc2C(=O)c2ccccc21,inactive
3,NC(=O)c1cc([N+](=O)[O-])cc([N+](=O)[O-])c1,inactive
4,CCCCCCCCCC(=O)O[C@H]1CC[C@H]2[C@@H]3CCC4=CC(=O)CC[C@@H]4[C@H]3CC[C@]12C,inactive
5,CN1C(=O)CCS(=O)(=O)C1c1ccc(Cl)cc1 (configuration not stated),inactive
6,CC(C)NC(C)C,inactive
7,C=CCC1(C(C)CC)C(=O)NC(=O)NC1=O (configuration not stated),inactive
8,CN1CC[C@]23c4c5ccc(O)c4O[C@H]2[C@@H](O)C=C[C@H]3[C@H]1C5,inactive
9,CC(C)C[C@H](CN)CC(=O)O,inactive
10,COP(=S)(OC)Oc1ccc(S(=O)(=O)N(C)C)cc1,inactive
11,CN1C(=O)NC(=O)C(C)(C2=CCCCC2)C1=O (configuration not stated),inactive
12,COc1cc(CCN)cc(OC)c1OC,inactive
13,CCN(CCO)CCn1c(Cc2ccccc2)nc2c1c(=O)n(C)c(=O)n2C,inactive
14,COP(=S)(OC)Oc1ccc(SC)c(C)c1,inactive
15,O=P1(N(CCCl)CCCl)NCCCO1 (configuration not stated),inactive
16,CCCOC(=O)c1cncn1C(C)c1ccccc1 (configuration not stated),inactive
17,C[C@]12CCC(=O)C=C1CC[C@@H]1[C@@H]2CC[C@@]2(C)[C@H]1CC[C@]2(C)O,inactive
18,C#CC(O)(C=CCl)CC (configuration not stated),inactive
19,C[C@]12CCC(=O)C=C1CC[C@@H]1[C@@H]2CC[C@]2(C)C(=O)CC[C@@H]12,inactive

row,Structure (SMILES),Potency
1,CNCC(=O)c1ccc(O)c(O)c1,inactive
2,C[C@H]1[C@@H]2Cc3ccc(O)cc3[C@@]1(C)CCN2C,inactive
3,O=C(N/N=C/c1ccc([N+](=O)[O-])o1)c1cc([N+](=O)[O-])cc([N+](=O)[O-])c1O,inactive
4,CC1(C)C(C=C(Cl)Cl)C1C(=O)OC(C#N)c1cccc(Oc2ccccc2)c1 (configuration not stated),inactive
5,COP(=S)(OC)Oc1cc(Cl)c(Cl)cc1Cl,inactive
6,CC(C)c1cccc(C(C)C)c1O,inactive
7,CCc1cc2c(s1)-n1c(C)nnc1CN=C2c1ccccc1Cl,inactive
8,CCN[C@H](C)Cc1cccc(C(F)(F)F)c1,inactive
9,NC1=NC(=O)C(c2ccccc2)O1 (configuration not stated),inactive
10,O=C(O)CCCc1ccc(N(CCCl)CCCl)cc1,inactive
11,CCN[C@@H](C)Cc1cccc(C(F)(F)F)c1,inactive
12,CC(Cc1ccccc1)NCCn1cnc2c1c(=O)n(C)c(=O)n2C (configuration not stated),inactive
13,CC(C)(C)c1ccc(O)cc1,inactive
14,NC(=O)CS(=O)C(c1ccccc1)c1ccccc1 (configuration not stated),inactive
15,CCC1(c2ccc(N)cc2)CCC(=O)NC1=O (configuration not stated),inactive
16,Nc1nc(N)nc(NC2CC2)n1,inactive
17,Clc1ccccc1N1CCNCC1,inactive
18,ClCCN1CCCC1,inactive
